From PubChem BioAssay (EPA / NIEHS) come the findings set out here.

SMILES strings stand for the structures. Results filed as inconclusive are left out. Activity calls are given as the source filed them. Rule for the calls, unless noted: active = hit-call score of the fitted dose curve at least 0.9, where 1 is the maximum; inconclusive = response in the unintended direction; inactive = score below 0.9.

Assay [1] can be described thus: BSK_4H_Eotaxin3: BioMAP Diversity Plus: 4H Assay for Eotaxin 3 Biomarker Activity (AID 2283000; active = hit-call score of the fitted dose curve at least 0.9, where 1 is the maximum; inactive = score below 0.9;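 for outcome: CCL26 protein level quantified by ELISA in parallel with SRB cytotoxicity check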). The note with it: primary human endothelial cells (HUVEC); actives raise or lower the signal. In a few lines:
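Chemicals were added to human umbilical vein endothelium cultures, and Eotaxin-3 was quantified by ELISA at 24 h. Values were derived by bidirectional fitting with DMSO serving as negative control and activity baseline.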

In assay [2] the target is human Peroxisome Proliferator-activated Receptor delta (PPARd), PPARD (gene 5467) (UniProt Q03181). The experiment in a line: ATG_PPARd_TRANS: Attagene TRANS-FACTORIAL HepG2 Assay for human Peroxisome Proliferator-activated Receptor delta (PPARd) (AID 2283002). In outline: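 Fluorescence from capillary electrophoresis of labelled RT-PCR reporter fragments gives the signal; DMSO sets baseline. Cells: HepG2 transiently carrying GAL4-UAS reporter units plus chimeric nuclear receptor-Gal4 proteins, exposed to chemicals for 24 h.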

Read-out in assay [3]: Intercellular Adhesion Molecule 1 (ICAM1), ICAM1 (gene 3383)
The experiment in a line: BSK_3C_ICAM1: BioMAP Diversity Plus: 3C Assay for Intercellular Adhesion Molecule 1 (ICAM1) Biomarker Activity (AID 2283003; active = hit-call score of the fitted dose curve at least 0.9, where 1 is the maximum; inactive = score below 0.9). The following applies: primary human endothelial cells (HUVEC); actives raise or lower the signal. In a few lines: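 Primary human umbilical vein endothelial cells in the BioMAP 3C system were exposed to chemicals for 24 h, then ICAM-1 was quantified by ELISA. Activity was fitted bidirectionally against the DMSO negative control baseline.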

Assay [4] in a line: BSK_3C_Proliferation: Cell Proliferation Assessment in the BioMAP Diversity Plus: 3C Assay (AID 2283006; active = hit-call score of the fitted dose curve at least 0.9, where 1 is the maximum; inactive = score below 0.9;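 for AC50: potency may reflect either rise or fall in cell number versus DMSO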). The note with it: primary human endothelial cells (HUVEC). In outline:
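Human umbilical vein endothelial cells were grown sub-confluent and exposed to chemical for 48 h, then fixed with 10% TCA and stained with 0.1% sulforhodamine B; absorbance at 560 nm gave relative cell number, fitted bidirectionally against DMSO baseline.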

The target of assay [5] is Peroxisome proliferator-activated receptor gamma (Homo sapiens) (UniProt P37231). The experiment in a line: ATG_PPARg_TRANS: Attagene TRANS-FACTORIAL HepG2 Assay for human Peroxisome Proliferator-activated Receptor-gamma (PPARg) (AID 2283007). In outline:
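Chimeric NR-Gal4 transactivation is measured in transiently transfected HepG2 cells by reporter mRNA induction at 24 h. Detection uses RT-PCR with fluorescent labelling and capillary electrophoresis; DMSO defines baseline.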

For assay [6], the target named is Nuclear receptor subfamily 1 group I member 2 (Homo sapiens) (UniProt O75469). The experiment in a line: ATG_PXR_TRANS: Attagene TRANS-FACTORIAL HepG2 Assay for human Pregnane X Receptor (PXR) (AID 2283008). In outline: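 HepG2 cells transiently transfected with GAL4-UAS reporter units and PXR-Gal4 chimera, exposed 24 h. Reporter mRNA quantified by RT-PCR, fluorescent labelling, HpaI digestion and capillary electrophoresis; gain of signal vs DMSO.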

Assay [7] deals with Retinoic acid receptor RXR-alpha (Homo sapiens) (UniProt P19793). The experiment in a line: ATG_RXRa_TRANS: Attagene TRANS-FACTORIAL HepG2 Assay for human Retinoid X Receptor alpha (RXRa) (AID 2283012). In a few lines:
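HepG2 cells transiently transfected with multiplexed GAL4-UAS reporter units and chimeric NR-GAL4 fusions, dosed 24 h. Reporter mRNA measured by RT-PCR, FAM labelling, HpaI digestion and capillary electrophoresis; gain-of-signal fitted relative to DMSO baseline.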

Assay [8] concerns the target human Retinoid X Receptor beta (RXRb), RXRB (gene 6257) (UniProt P28702). The experiment in a line: ATG_RXRb_TRANS: Attagene TRANS-FACTORIAL HepG2 Assay for human Retinoid X Receptor beta (RXRb) (AID 2283013). In a few lines:
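HepG2 cells transiently transfected with multiplexed reporter units driven by GAL4-UAS and exogenous chimeric NR-Gal4 proteins; treated 24 h. Reporter mRNA measured by RT-PCR, 6-FAM labelling and capillary electrophoresis; gain-of-signal fitted versus DMSO baseline.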

Assay [9] deals with human Thyroid Receptor alpha (THRa1), THRA (gene 7067) (UniProt P10827). The experiment in a line: ATG_THRa1_TRANS: Attagene TRANS-FACTORIAL HepG2 Assay for human Thyroid Receptor alpha (THRa1) (AID 2283014). In outline: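 Reporter transcript induction, read by capillary electrophoresis of 6-FAM-labelled RT-PCR products, reflects activity of a transfected THRa1-Gal4 fusion in HepG2 liver cells. Cells were dosed for 24 h; activity was fitted in the positive direction against DMSO.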

Read-out in assay [10]: E-selectin (Homo sapiens) (UniProt P16581)
The experiment in a line: BSK_3C_Eselectin: BioMAP Diversity Plus: 3C Assay for Eselectin Biomarker Activity (AID 2283015; active = hit-call score of the fitted dose curve at least 0.9, where 1 is the maximum; inactive = score below 0.9;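 for outcome: cell surface E-selectin protein quantified by ELISA 24 h after dosing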). The note with it: primary human endothelial cells (HUVEC); actives raise or lower the signal. In outline:
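ELISA read-out of E-selectin on endothelial monolayers after 24 h chemical treatment. Human umbilical vein primary cells served as the system, with DMSO defining baseline activity for bidirectional fitting.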

Read-out in assay [11]: Interleukin-1 alpha (IL1a), IL1A (gene 3552)
The experiment in a line: BSK_BE3C_IL1a: BioMAP Diversity Plus: BE3C Assay for Interleukin-1 alpha (IL1a) Biomarker Activity (AID 2283016; active = hit-call score of the fitted dose curve at least 0.9, where 1 is the maximum; inactive = score below 0.9). The following applies: primary human bronchial epithelial cells; actives raise or lower the signal. In a few lines: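 Human primary bronchial epithelial cells (BE3C system) were dosed with compound and IL-1a measured by ELISA 24 h later. Activity was fitted bidirectionally against DMSO baseline; cytotoxicity was tracked in parallel cultures by SRB total-protein staining.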

Read-out in assay [12]: Monocyte Chemoattractant Protein-1 (MCP1), CCL2 (gene 6347)
The experiment in a line: BSK_3C_MCP1: BioMAP Diversity Plus: 3C Assay for Monocyte Chemoattractant Protein-1 (MCP1) Biomarker Activity (AID 2283017; active = hit-call score of the fitted dose curve at least 0.9, where 1 is the maximum; inactive = score below 0.9). The following applies: primary human endothelial cells (HUVEC); actives raise or lower the signal. In outline: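 ELISA read-out of MCP-1 from human umbilical vein endothelial cell cultures harvested 24 h post-dosing. Gain or loss of signal was fitted relative to DMSO.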

Read-out in assay [13]: Monocyte Chemoattractant Protein-1 (MCP1), CCL2 (gene 6347)
The experiment in a line: BSK_4H_MCP1: BioMAP Diversity Plus: 4H Assay for Monocyte Chemoattractant Protein-1 (MCP1) Biomarker Activity (AID 2283018; active = hit-call score of the fitted dose curve at least 0.9, where 1 is the maximum; inactive = score below 0.9). The note with it: primary human endothelial cells (HUVEC); actives raise or lower the signal. In a few lines:
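Human umbilical vein endothelial cells (4H system) dosed with chemical; MCP-1 measured by ELISA 24 h after dosing. Bidirectional curve fitting against DMSO negative control as baseline; parallel SRB total-protein staining tracks overt cytotoxicity.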

Read-out in assay [14]: Human Leukocyte Antigen - DR isotype (HLADR), HLA-DRA (gene 3122)
The experiment in a line: BSK_3C_HLADR: BioMAP Diversity Plus: 3C Assay for Human Leukocyte Antigen - DR isotype (HLADR) Biomarker Activity (AID 2283019; active = hit-call score of the fitted dose curve at least 0.9, where 1 is the maximum; inactive = score below 0.9;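 for outcome: ELISA of cell-surface HLA-DR on HUVEC 24 h after dosing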). The following applies: primary human endothelial cells (HUVEC); actives raise or lower the signal. In outline:
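ELISA readout of surface HLA-DR on human umbilical vein endothelium, taken 24 h after chemical treatment. Gain- and loss-of-signal were both fitted relative to DMSO.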

For assay [15], the target named is human Peroxisome Proliferator-activated Receptor alpha (PPARa), PPARA (gene 5465) (UniProt Q07869). The experiment in a line: ATG_PPARa_TRANS: Attagene TRANS-FACTORIAL HepG2 Assay for human Peroxisome Proliferator-activated Receptor alpha (PPARa) (AID 2283001).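 For AC50: potency for gain of reporter signal over DMSO so agonist or activator.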 In a few lines: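 Measures transcriptional activity of an exogenous chimeric PPARa-Gal4 protein in transiently transfected HepG2 cells after 24 h dosing. Reporter mRNA quantified via RT-PCR and capillary electrophoresis; DMSO served as negative control.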

The target of assay [16] is human RAR-related Orphan Receptor beta (RORb), RORB (gene 6096) (UniProt Q92753). The experiment in a line: ATG_RORb_TRANS: Attagene TRANS-FACTORIAL HepG2 Assay for human RAR-related Orphan Receptor beta (RORb) (AID 2283010). In a few lines:
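HepG2 cells were transiently transfected with multiplexed GAL4-UAS reporter units expressing chimeric nuclear receptor–GAL4 proteins, then dosed for 24 h. Reporter mRNA was quantified by RT-PCR with fluorescent labelling and capillary electrophoresis; gain of signal was fitted relative to DMSO.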

The target of assay [17] is human Retinoic Acid Receptor beta (RARb), RARB (gene 5915) (UniProt P10826). The experiment in a line: ATG_RARb_TRANS: Attagene TRANS-FACTORIAL HepG2 Assay for human Retinoic Acid Receptor beta (AID 2283004). In outline:
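Transient transfection of HepG2 with multiple reporter units → chemical dosing, 24 h → total RNA isolation → RT with oligo(dT) → reporter-specific PCR, 6-FAM primer extension, HpaI digest → capillary electrophoresis. Positive direction vs DMSO control.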

In assay [18] the target is Retinoic acid receptor alpha (Homo sapiens) (UniProt P10276). The experiment in a line: ATG_RARa_TRANS: Attagene TRANS-FACTORIAL HepG2 Assay for human Retinoic Acid Receptor alpha (RARa) (AID 2283005). In a few lines:
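HepG2 transiently transfected with multiplex GAL4-UAS reporter units including a human RARa–GAL4 chimera; 24 h compound exposure. Reporter mRNA quantified by RT-PCR, 6-FAM labeling and capillary electrophoresis; gain of signal versus DMSO.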

Assay [19] deals with human Retinoic Acid Receptor gamma (RARg), RARG (gene 5916) (UniProt P13631). The experiment in a line: ATG_RARg_TRANS: Attagene TRANS-FACTORIAL HepG2 Assay for human Retinoic Acid Receptor gamma (RARg) (AID 2283009). In outline:
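HepG2 cells transiently transfected with multiplexed reporter units expressing chimeric RARg-GAL4 and GAL4-UAS-driven reporters; 24 h compound exposure. Reporter mRNA quantified by RT-PCR with fluorescent labelling and capillary electrophoresis; gain-of-signal fitted relative to DMSO baseline.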

Assay [20] has as its target human RAR-related Orphan Receptor gamma (RORg), RORC (gene 6097) (UniProt P51449). The experiment in a line: ATG_RORg_TRANS: Attagene TRANS-FACTORIAL HepG2 Assay for human RAR-related Orphan Receptor gamma (RORg) (AID 2283011). In a few lines:
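First, HepG2 liver cells were transfected with GAL4-UAS-driven reporter constructs and the RORg-Gal4 fusion. Next, they were treated with chemical for 24 h. Finally, reporter mRNA was quantified by RT-PCR and capillary electrophoresis, with upward activity fitted against DMSO.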

Sequence of human Peroxisome Proliferator-activated Receptor alpha (PPARa), PPARA (gene 5465) (Q07869 whole entry, looked up, the tested form may be a part): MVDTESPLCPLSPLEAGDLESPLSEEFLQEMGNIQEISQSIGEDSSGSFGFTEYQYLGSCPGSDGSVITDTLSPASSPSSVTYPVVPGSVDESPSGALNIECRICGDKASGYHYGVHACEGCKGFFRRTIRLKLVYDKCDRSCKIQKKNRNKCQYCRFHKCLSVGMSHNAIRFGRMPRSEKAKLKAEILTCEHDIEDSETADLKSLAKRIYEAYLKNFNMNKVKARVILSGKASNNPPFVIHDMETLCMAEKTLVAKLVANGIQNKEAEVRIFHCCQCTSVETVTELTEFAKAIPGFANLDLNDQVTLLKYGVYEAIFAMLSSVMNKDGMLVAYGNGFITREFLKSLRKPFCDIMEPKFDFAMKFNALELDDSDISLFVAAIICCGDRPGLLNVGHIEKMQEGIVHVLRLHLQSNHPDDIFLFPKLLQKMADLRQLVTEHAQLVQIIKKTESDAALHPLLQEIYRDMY
Sequence of E-selectin (Homo sapiens) (P16581 whole entry, looked up): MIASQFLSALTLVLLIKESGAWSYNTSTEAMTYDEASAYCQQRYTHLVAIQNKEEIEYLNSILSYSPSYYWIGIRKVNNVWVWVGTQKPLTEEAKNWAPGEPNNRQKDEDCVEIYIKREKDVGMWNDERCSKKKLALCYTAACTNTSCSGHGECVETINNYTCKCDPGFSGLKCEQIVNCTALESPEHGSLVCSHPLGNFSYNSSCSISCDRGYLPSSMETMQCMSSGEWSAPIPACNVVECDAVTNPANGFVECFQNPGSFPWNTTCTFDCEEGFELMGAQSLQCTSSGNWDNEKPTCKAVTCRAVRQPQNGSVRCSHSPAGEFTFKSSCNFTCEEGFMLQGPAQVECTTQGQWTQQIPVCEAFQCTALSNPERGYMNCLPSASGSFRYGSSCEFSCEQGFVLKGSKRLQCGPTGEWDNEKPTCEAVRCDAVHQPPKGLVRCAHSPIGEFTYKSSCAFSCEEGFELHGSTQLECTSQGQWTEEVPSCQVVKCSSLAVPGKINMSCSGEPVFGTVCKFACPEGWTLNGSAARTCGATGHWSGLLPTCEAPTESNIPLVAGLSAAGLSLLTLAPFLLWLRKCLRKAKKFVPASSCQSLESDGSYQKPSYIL
Sequence of Nuclear receptor subfamily 1 group I member 2 (Homo sapiens) (O75469 whole entry, looked up, the tested form may be a part): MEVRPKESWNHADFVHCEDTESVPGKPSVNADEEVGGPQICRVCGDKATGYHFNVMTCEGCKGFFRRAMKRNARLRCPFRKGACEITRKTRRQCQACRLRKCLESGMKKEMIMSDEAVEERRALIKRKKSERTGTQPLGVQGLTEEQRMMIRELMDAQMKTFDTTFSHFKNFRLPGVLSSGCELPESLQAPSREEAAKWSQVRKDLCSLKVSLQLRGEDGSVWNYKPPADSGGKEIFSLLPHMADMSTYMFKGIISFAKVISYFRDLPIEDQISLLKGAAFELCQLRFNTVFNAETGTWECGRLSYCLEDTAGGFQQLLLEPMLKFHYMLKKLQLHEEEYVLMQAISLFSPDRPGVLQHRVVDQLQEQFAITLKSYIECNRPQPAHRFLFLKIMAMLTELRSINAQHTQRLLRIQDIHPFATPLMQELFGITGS
Sequence of Retinoic acid receptor RXR-alpha (Homo sapiens) (P19793 whole entry, looked up, the tested form may be a part): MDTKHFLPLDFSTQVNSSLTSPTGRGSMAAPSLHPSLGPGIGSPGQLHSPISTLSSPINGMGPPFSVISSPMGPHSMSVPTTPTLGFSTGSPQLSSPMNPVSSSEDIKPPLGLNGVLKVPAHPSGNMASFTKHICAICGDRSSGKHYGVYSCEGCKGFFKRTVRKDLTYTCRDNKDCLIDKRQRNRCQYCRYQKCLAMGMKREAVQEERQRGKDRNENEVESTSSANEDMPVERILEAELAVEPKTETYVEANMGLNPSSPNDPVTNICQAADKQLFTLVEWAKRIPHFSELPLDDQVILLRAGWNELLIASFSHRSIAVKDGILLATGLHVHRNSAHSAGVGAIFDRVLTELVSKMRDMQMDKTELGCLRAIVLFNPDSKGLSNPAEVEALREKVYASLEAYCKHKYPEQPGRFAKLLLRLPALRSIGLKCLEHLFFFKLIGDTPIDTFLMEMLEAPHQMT
Sequence of Peroxisome proliferator-activated receptor gamma (Homo sapiens) (P37231 whole entry, looked up, the tested form may be a part): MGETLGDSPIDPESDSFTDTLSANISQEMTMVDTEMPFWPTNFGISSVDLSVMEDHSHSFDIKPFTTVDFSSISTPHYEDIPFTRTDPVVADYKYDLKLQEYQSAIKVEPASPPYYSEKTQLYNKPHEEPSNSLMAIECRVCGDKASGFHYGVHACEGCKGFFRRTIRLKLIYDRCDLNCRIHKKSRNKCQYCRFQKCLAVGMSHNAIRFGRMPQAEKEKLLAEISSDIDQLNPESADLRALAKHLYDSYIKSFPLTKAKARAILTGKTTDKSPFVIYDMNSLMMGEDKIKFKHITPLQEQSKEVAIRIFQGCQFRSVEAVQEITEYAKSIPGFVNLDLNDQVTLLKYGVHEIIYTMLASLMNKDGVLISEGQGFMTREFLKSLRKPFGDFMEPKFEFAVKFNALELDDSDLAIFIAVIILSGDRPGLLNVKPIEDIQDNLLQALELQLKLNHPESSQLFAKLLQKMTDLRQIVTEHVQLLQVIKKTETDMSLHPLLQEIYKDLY
Sequence of human Peroxisome Proliferator-activated Receptor delta (PPARd), PPARD (gene 5467) (Q03181 whole entry, looked up, the tested form may be a part): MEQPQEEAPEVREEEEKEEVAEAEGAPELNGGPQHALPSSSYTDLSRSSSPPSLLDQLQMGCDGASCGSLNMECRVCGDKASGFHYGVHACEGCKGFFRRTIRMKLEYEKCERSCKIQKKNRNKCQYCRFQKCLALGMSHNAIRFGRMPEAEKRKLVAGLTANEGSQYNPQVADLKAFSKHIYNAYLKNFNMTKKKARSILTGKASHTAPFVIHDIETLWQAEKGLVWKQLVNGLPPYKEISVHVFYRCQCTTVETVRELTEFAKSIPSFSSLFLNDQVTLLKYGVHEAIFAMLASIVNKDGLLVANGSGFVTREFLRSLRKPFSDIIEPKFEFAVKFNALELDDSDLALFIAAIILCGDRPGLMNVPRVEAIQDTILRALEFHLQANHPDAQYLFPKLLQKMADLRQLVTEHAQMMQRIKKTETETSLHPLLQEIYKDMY
Sequence of human RAR-related Orphan Receptor beta (RORb), RORB (gene 6096) (Q92753 whole entry, looked up, the tested form may be a part): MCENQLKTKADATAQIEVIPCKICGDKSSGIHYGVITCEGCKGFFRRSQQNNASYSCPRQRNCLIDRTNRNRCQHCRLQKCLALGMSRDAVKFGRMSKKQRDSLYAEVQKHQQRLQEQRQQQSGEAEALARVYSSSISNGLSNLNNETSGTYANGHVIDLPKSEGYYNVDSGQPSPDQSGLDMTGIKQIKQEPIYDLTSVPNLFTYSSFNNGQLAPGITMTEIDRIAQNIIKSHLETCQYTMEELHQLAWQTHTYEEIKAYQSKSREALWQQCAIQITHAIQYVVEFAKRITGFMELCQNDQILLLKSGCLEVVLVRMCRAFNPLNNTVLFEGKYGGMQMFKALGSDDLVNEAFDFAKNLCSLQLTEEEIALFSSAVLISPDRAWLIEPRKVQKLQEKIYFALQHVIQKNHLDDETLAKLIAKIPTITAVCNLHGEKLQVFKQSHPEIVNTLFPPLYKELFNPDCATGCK
Sequence of human Retinoid X Receptor beta (RXRb), RXRB (gene 6257) (P28702 whole entry, looked up, the tested form may be a part): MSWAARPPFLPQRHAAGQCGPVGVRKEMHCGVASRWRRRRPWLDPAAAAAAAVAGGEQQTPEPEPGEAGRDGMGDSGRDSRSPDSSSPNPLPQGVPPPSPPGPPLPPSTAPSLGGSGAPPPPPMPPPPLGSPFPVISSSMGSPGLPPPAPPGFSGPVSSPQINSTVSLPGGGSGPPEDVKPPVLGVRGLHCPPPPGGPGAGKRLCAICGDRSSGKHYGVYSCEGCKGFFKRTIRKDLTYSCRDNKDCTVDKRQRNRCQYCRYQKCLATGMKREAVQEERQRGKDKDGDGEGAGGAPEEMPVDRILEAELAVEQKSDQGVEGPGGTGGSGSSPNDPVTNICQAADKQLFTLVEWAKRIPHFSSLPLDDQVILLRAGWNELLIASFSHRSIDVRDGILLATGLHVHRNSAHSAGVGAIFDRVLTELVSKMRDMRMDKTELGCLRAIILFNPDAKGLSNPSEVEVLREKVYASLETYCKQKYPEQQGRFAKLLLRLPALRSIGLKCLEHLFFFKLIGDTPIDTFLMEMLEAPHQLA
Sequence of human Thyroid Receptor alpha (THRa1), THRA (gene 7067) (P10827 whole entry, looked up, the tested form may be a part): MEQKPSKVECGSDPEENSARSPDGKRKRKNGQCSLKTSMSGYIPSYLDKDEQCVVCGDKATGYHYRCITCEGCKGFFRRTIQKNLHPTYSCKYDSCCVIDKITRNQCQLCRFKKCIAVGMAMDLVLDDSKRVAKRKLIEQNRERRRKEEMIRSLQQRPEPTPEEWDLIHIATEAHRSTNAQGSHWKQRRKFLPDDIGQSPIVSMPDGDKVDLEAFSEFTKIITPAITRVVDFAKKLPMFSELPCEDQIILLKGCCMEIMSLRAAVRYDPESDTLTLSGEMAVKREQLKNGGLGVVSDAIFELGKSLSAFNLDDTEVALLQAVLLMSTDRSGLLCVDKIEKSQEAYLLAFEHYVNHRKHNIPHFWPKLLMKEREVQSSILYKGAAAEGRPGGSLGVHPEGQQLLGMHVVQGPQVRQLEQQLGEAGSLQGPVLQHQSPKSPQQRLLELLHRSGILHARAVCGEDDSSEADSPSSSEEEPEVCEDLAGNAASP
Sequence of Retinoic acid receptor alpha (Homo sapiens) (P10276 whole entry, looked up, the tested form may be a part): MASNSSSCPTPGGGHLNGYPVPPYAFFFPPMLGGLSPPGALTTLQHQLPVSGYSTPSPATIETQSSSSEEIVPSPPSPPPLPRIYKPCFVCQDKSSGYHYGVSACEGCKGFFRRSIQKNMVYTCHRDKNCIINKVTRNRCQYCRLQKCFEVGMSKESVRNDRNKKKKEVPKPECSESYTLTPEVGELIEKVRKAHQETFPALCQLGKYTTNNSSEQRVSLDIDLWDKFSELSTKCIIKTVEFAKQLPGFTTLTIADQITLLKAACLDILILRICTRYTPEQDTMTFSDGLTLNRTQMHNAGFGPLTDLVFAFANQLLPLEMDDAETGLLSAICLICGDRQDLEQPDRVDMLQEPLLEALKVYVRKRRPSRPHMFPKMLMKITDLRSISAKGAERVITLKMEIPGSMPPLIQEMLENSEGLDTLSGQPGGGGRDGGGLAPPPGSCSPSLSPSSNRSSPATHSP

For `C=CC(=O)OCCCCCCOC(=O)C=C`, the AC50 (commonly the concentration giving half of the maximal activity seen) in assay [1] is 12.4 µM (active); in assay [3], 29.3 µM (active); in [4], 8.97 µM (active); in assay [5] it was 6.09 µM (active); in assay [6], 26.5 µM (active); in [10], 6.59 µM (active). The AC50 in [11] was 10 µM (active); in assay [12], 20 µM (active); in [13], 9.96 µM (active); in [14] it was 4.69 µM (active). Also, the call in assay [2], in assay [7], in assay [8] and in [9] was inactive.

Take `CC(C)[N+](C)(CCOC(=O)C1c2ccccc2Oc2ccccc21)C(C)C`: the outcome in assay [1], in assay [15], in [2], in assay [4], in assay [6] and in assay [16] was inactive. In addition, the compound was called inactive in assay [9], in assay [10], in assay [11], in assay [12], in assay [13] and in assay [14]. Further, the AC50 in assay [5] is 58.2 µM (active).

On to `CCOC(=O)/C=C\C(=O)OCC`, for which the outcome in [1], in assay [2], in assay [17], in assay [18], in assay [4] and in assay [6] was inactive. Further, the compound was called inactive in [19], in assay [7], in [10], in [11], in assay [12] and in [13]. Moreover, the concentration at half-maximal activity (AC50) in [15] is 49.6 µM (active); in [5], 9.4 µM (active); in assay [14], 32.5 µM (active).

`CCCCCCCCCCCC(C)=O`: the concentration at half-maximal activity (AC50) is 30.1 µM (active) in [1]; 20 µM (active) in assay [4]; 51 µM (active) in [5]; 25.9 µM (active) in [8]; 33.7 µM (active) in assay [10]; 20 µM (active) in assay [11]. Moreover, the AC50 in assay [12] was 31.3 µM (active); in assay [13], 29.8 µM (active); in [14], 32.5 µM (active). Moreover, the result in assay [15], in assay [17], in assay [18], in assay [6], in [19] and in assay [16] was inactive. The compound was classed as inactive in [20] and in [7].
